Compound activity as filed in PubChem BioAssay.
Tau FP inhib – inhibitors of human tau fibril formation; K18 P301L tau heparin fibrillization, Alexa594 FP, 6 h; actives 0.39% (n = 280,000); Potency, µM (doses to about 57.7 µM), inactives show at the top dose activity, negative = inhibition, actives largely listed as inhibitors; AID 1468; P10636; further: nearly all actives have a fitted effect of over 55% in size
Target sequence (P10636 561-689 P618L limits assumed): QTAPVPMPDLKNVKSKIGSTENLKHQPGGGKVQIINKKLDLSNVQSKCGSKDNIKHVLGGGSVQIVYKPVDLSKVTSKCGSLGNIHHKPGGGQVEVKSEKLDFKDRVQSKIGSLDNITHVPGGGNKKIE
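Human K18 P301L fragment (15 uM unlabeled plus 0.24 uM Alexa 594-labeled) in 100 mM sodium acetate pH 7 with compound, aggregation induced by 20 uM heparin for 6 hr at 37 C. ThT (30 uM) added for 1 hr, then Alexa 594 FP read.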
TRb SRC2 PPI – TRbeta-SRC2 interaction inhibition | AID 1469 | Potency, µM (series often up to 106 µM), for the others: top-dose activity change, negative = inhibition, actives largely listed as inhibitors | actives 0.065% (n = 280,000) | TRbeta-SRC2 peptide binding, fluorescence polarization; receptor liganded with 1 µM T3 | P10828;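 further: plate controls were bound peptide for no effect and peptide without receptor for full effect; nearly all actives have a fitted effect of over 50% in size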
Target sequence (P10828 whole entry, looked up): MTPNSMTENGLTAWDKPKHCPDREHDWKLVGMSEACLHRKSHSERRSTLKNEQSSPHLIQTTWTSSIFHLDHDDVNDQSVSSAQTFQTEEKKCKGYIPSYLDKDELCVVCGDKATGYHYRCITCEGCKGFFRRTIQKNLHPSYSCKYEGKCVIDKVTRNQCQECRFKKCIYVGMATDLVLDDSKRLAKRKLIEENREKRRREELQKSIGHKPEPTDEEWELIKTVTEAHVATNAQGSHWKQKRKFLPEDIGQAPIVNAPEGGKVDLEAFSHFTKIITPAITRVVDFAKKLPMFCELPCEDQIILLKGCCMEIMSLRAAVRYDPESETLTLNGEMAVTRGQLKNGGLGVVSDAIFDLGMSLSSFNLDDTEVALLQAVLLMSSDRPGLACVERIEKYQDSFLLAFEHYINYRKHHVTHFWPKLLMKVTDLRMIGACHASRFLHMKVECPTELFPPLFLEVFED
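TRb LBD 0.6 uM + Texas Red SRC2 peptide 20 nM, 1 uM T3, Tris buffer w/ 5% DMSO; compound pinned, 5 h RT; FP read ex 555/em 632; normalized to unbound and bound controls.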
Tau fluor cs – counter-screen for tau fibril formation inhibitors | tau K18 P301L Alexa594 fluorescence, heparin fibrillization | Potency, µM (top dose mostly 57.7 µM), for the others: at the highest dose activity change, negative = decrease | actives 0.93% (n = 280,000); further: nearly all actives have a fitted effect of over 55% in size
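Human K18 P301L tau (15 uM unlabeled plus 0.24 uM Alexa 594-labeled, final) in 100 mM sodium acetate pH 7 was mixed with compound and 20 uM heparin and incubated 6 hr at 37 C.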
TR SRC2 fluor cs – alters Texas Red total fluorescence, flagging assay interference | TRb/SRC2 Texas Red total fluorescence interference | Potency, µM (doses to about 106 µM), for inactives: at the highest dose fluorescence change, negative = quenching | actives 0.29% (n = 280,000) | AID 1479; active means well fitted curve in either direction with a large enough effect; inconclusive means small, poorly fitted or top-dose-only effect
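Human TRβ ligand-binding domain (0.6 uM) and Texas Red SRC2 peptide (20 nM) in Tris buffer with 1 uM T3 and 5% DMSO were incubated with pinned compound for 5 hr at ambient temperature. Total fluorescence was computed as S + 2P (555/632 nm).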
Tau ThT inhib – tau fibrillization inhibition (ThT binding); P10636; recombinant tau K18 P301L (four-repeat tau fragment), heparin-induced fibrillization, ThT fluorescence; Potency, µM (titrated, usually from 57.4 µM), inactives show top-dose activity, negative = inhibition, actives largely listed as inhibitors; actives 2.1% (n = 270,000); AID 1460; further: nearly all actives have a fitted effect of over 55% in size
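In this qHTS, human K18 P301L tau is incubated with compound and heparin for 6 hr at 37 C, and Thioflavin T fluorescence then reports fibril load.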
The depositor's hits bear a star; ? = inconclusive; nt = no result shown; [ ] = dose if it differs, or a comment. In the library only some 3.1% were active in any assay of this set; here they are far more common. Unless noted, the call rests on the fitted dose curve; in most records, active means well fitted curve in the direction sought with a large enough effect; inconclusive means small, poorly fitted or top-dose-only effect, or another doubt; inactive means no such curve, though single readings can be large; an effect the other way counts as inactive or inconclusive. Unless noted, on the % scale 0 is the no-effect control and ±100 the full control effect; potency means the concentration at half of the fitted maximal effect.

SMILES	Tau FP inhib	TRb SRC2 PPI	Tau fluor cs	TR SRC2 fluor cs	Tau ThT inhib
Cc1cccc(-n2c(C)cc(/C=C3\C(=N)N4N=C(CC(C)C)SC4=NC3=O)c2C)c1	?	5%[53 µM]	8%	-1%[53 µM]	1%
COc1ccc2c(c1)CC(C(=O)NCc1ccc(F)cc1)CO2 (configuration not stated)	3%	4%	4%	2%	3%
COc1ccc(C2CC(c3ccccc3)=NN2c2ccc(/C=N/NC(=O)c3ccncc3)cc2)cc1 (configuration not stated)	?	1%	13µM*[quencher]	-3%	?
COc1cccc(NC(=O)CN(CCc2ccccc2)S(=O)(=O)c2ccc(Cl)cc2)c1	?	6%	?	-18%	2%
Cc1nn(C)c2c1c(C(F)(F)F)cc(=O)n2C(C)C(=O)NCc1ccccc1Cl (configuration not stated)	5%	-21%	-12%	316µM*[quencher]	-12%
O=C1Nc2ccc(F)cc2C12Nc1ccccc1-c1nnc(SCc3ccccc3Cl)nc1O2 (configuration not stated)	?	6%	?	0%	28µM*
CS(=O)(=O)Nc1cccc(-c2nccc(-n3ccnc3)n2)c1	-10%	-7%	-8%	-3%	-20%
OCc1ccccc1N=c1ssnc1Cl	?	-5%	?	2%	35µM*
CS(=O)(=O)NCCNc1ccc(C(F)(F)F)cc1[N+](=O)[O-]	-3%	1%	-2%	0%	-18%
CC(=O)N1/C(=C/c2ccc(N(C)C)cc2)C(=O)c2ccccc21	-12%	3%	10µM*[quencher]	-2%	10µM*
Cc1ccc(NC(=O)CN(C)S(=O)(=O)c2cccc3nsnc23)c(C)c1	2%	-2%	-3%	-1%	-3%
CC1(C)Cc2c(C#N)c(N)sc(=S)c2CO1	?	0%	-18%	0%	?
O=C1CCCC(O)=C1N=Nc1ccc2c(c1)OCO2	3%	7%	-15%	-21%	?
Cc1ccc(/C=C/C(=O)Nc2ccc3nc(N4CCC(C)CC4)cc(C)c3c2)cc1	0%	7%	6.3µM*[quencher]	-2%	2.5µM*
O=S(=O)(c1cccs1)N1CN(Cc2ccco2)c2nc3ccccc3nc21	?	?	?	?	22µM*
O=Cc1ccc(Sc2nnc(-c3ccccc3)o2)c([N+](=O)[O-])c1	?	-21%	16µM*[quencher]	-4%	18µM*
Cc1nc(NC(=O)c2ccccc2)sc1-c1csc(NCCc2ccccc2)n1	?	17%	16µM*[quencher]	9%	16µM*
O=C(Nc1nnc(S(=O)(=O)N2CCCCCC2)s1)c1ccccc1Cl	-4%	-2%	?	-5%	?
COC/C=C/C1=CC2=CC(=O)C(C)(OC(=O)c3ccco3)C(=O)C2=CO1 (configuration not stated)	?	-8%	?	3%	25µM*
O=C(COc1ccc(/C=N/NS(=O)(=O)c2ccccc2)cc1)Nc1cccc(Cl)c1	8%	0%	16µM*[quencher]	-5%	?
COc1cc(C2C3=C(CCCC3=O)Nc3[nH]n(-c4ccccc4)c(=O)c32)ccc1OC(C)=O (configuration not stated)	3%	-2%	-3%	-1%	-7%
CCOc1ccc(CNC(=O)c2ccc3c(c2)sc2nc(-c4ccc(OC)cc4)cn23)cc1	1%	0%	-20%	40µM*[quencher]	-15%
O=C1/C(=C/c2ccccn2)COc2ccccc21	2%	-4%	0%	-1%	?
Nc1ncnc2oc(-c3ccco3)c(-c3ccco3)c12	?	-5%	?	?	20µM*
O=CN/C=C/c1cc(O)ccc1O	?	-2%	28µM*[quencher]	-9%	25µM*
SMILES	Tau FP inhib	TRb SRC2 PPI	Tau fluor cs	TR SRC2 fluor cs	Tau ThT inhib
COc1ccc(/C=C2\SC(=O)N(CC(=O)Nc3cccnc3)C2=O)cc1OC	-5%	5%	-14%	-3%	-15%
CCCCCCN1C=C/C(=C\C=C(C#N)C#N)c2ccccc21	-19%	40µM*	-10%	45µM*[fluorescent]	?
Cc1ccc(N=Nc2c(N)nn(-c3ccccc3)c2N)cc1	-6%	1%	?	-2%	4.5µM*
CC(C)c1c(O)ccc2c1CCC1[C@@](C)(CO)CCC[C@@]21C (some centres not stated)	4%	5%	?	-1%	?
Brc1ccc2[nH]c3c(N4CCc5ccccc5C4)ncnc3c2c1	10%	12%	11µM*[quencher]	1%	-16%
Nc1cc(Cl)c(O)c(Cl)c1	nt	-13%[201 µM]	nt	?	nt
COc1cccc(CNCCSc2nnnn2C)c1	-1%	-3%	6%	-7%	5%
COc1ccc(CNC(=O)c2ccc(CS(=O)Cc3ccccc3Cl)o2)cc1 (configuration not stated)	-2%	-7%	-15%	-2%	-12%
Cc1ccc(C)c(Oc2cc(NC(=O)CCCn3nc(C)c([N+](=O)[O-])c3C)cc([N+](=O)[O-])c2)c1	1%	11%	-2%	11%	-4%
CCOc1ccc(-c2c(C)nn3c(C)c(C(=O)NCc4ccc(Cl)cc4)cnc23)cc1OCC	2%	-11%	-16%	251µM*[quencher]	-9%
CCN1C(=O)/C(=C/C2=Cc3ccccc3OC2C)SC1=S (configuration not stated)	1%	0%	?	-3%	13µM*
COc1ccc2nc(/C(C#N)=C\c3ccc(C(=O)O)cc3)[nH]c2c1	4%	-1%	-22%	-8%	?
Cc1ccccc1CN1CCCN(CC(=O)Nc2ccc(F)cc2)S1(=O)=O	1%	3%	-21%	-1%	-5%
O=C(NCCc1nc2ccccc2[nH]1)c1ccc([N+](=O)[O-])cc1	3%	-5%	-4%	-2%	?
Cc1nnc(NC(=O)CSc2nccn2-c2cccc(Cl)c2)s1	-4%	2%	1%	-2%	1%
Nc1ccc2nc(-c3ccccc3)sc2c1	12%	-18%	-29%	-4%	?
COc1cc(/C=C2/SC(=S)N(CC3CCCO3)C2=O)ccc1O (configuration not stated)	11%	28%	11µM*[quencher]	14%	14µM*
Cc1cc(/C=N\NC(=O)COc2cccc3cccnc23)c(C)n1-c1ccc(Br)cc1	-10%	-3%	-29%	-1%	?
COc1cccc(C2CC(=O)Nc3c2c(=O)[nH]c2nc4ccccc4n32)c1 (configuration not stated)	-5%	-8%	-27%	?	?
Nc1n[nH]c(C2CC2)c1N=Nc1ccc(Cl)c(Cl)c1	?	-2%	13µM*[quencher]	-6%	13µM*
Cc1ccc(Cn2cc(/C=N/Nc3ccc([N+](=O)[O-])cn3)c3ccccc32)cc1	12%	1%	11µM*[quencher]	-3%	10µM*
COC(=O)C1=C(C(=O)OC)SC2(S1)C(C(=O)OC)=C(C(=O)OC)SC1=C2c2cccc(C)c2NC1(C)C	?	2%	?	-8%	14µM*
